Common to all, as to format: functional
Experiment [1] deals with Solute carrier family 2, facilitated glucose transporter member 1 (Homo sapiens) (UniProt P11166). Kind of experiment: ST_JUDE_LEISH: Cytotoxicity at 2uM final concentration against transgenic Leishmania Mexicana promastigotes LmGLUT1 that are glucose transport deficient and complemented with the human glucose transporter GLUT1. Activity is measured by DNA content using SYBR green in vitro.

Experiment [2] concerns the target Hexose transporter 1 (Plasmodium falciparum) (UniProt O97467). Nature of the experiment: ST_JUDE_LEISH: Cytotoxicity at 2uM final concentration against transgenic Leishmania Mexicana promastigotes LmPfHT that are glucose transport deficient and complemented with the Plasmodium falciparum hexose transporter. Activity is measured by DNA content using SYBR green in vitro.

Experiment [3] has as its target Glucose transporter (Leishmania mexicana) (UniProt O61059). Kind of experiment: ST_JUDE_LEISH: Cytotoxicity at 2uM final concentration against transgenic Leishmania Mexicana promastigotes LmGT2 that are glucose transport deficient and complemented with the L. Mexicana glucose transporter 2. Activity is measured by DNA content using SYBR green in vitro.

This passage reports inhibition results from ChEMBL document CHEMBL3433997, “St. Jude Leishmania screening dataset” (2016).

Broadly, the inhibition is the relative decrease from the control value, in per cent.

Solute carrier family 2, facilitated glucose transporter member 1 (Homo sapiens), sequence (P11166 whole entry): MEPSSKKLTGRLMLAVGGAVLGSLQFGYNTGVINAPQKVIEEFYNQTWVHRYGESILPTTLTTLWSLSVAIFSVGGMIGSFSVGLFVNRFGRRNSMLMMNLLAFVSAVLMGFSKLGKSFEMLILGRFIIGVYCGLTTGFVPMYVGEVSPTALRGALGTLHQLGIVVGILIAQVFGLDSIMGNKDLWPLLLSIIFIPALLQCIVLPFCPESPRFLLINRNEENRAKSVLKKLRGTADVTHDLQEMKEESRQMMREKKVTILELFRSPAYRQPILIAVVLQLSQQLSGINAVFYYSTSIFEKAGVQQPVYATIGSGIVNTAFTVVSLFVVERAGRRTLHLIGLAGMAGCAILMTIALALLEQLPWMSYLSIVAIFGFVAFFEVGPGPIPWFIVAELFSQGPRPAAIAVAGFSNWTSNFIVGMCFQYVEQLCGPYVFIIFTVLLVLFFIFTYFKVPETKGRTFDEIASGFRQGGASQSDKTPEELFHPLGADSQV

For the compound `COc1cc2nccc(Nc3ccc(OCc4ccc(NC(C)=O)cc4)cc3)c2cc1OC`, the inhibition was 5.38% in experiment [1], 7.36% in experiment [2] and 2.65% in experiment [3].
As for `CC1(C)NC(N)=NC(=N)N1OCCOc1ccc(Cc2ccccc2)cc1`, the inhibition was 1.41% in experiment [1], 0.91% in experiment [2] and 0.68% in experiment [3].
For `CCN(CC)/C(=N/C(=N)Nc1ccc(Br)cc1)NCCCCCCN/C(=N\C(=N)Nc1ccc(Br)cc1)N(CC)CC`, the inhibition is -1.08% in experiment [1], 0.19% in experiment [2] and -0.11% in experiment [3].
In the same order, the values of `Nc1ccc(-c2nc3c(ccc4ccccc43)[nH]2)cc1` are 2.25%, 1.85% and 0.2%.
For `C=CCn1c(Sc2ccc(C#N)c([N+](=O)[O-])c2)nnc1-c1cccc(Cl)c1` the same measures were -1.46%, -0.51% and -1.95%.
As to `FC(F)(F)c1ccc2[nH]c(-c3ccc(-c4cccc(CNCCc5ccncc5)c4)s3)nc2c1`, the inhibition is 0.52% in experiment [1], 1.67% in experiment [2] and 5.33% in experiment [3].
For `CC(C)Nc1cc(C(=O)N[C@@H](Cc2ccccc2)[C@H](O)CNC(C)(C)c2cccc(C(F)(F)F)c2)cc(N2CCCCS2(=O)=O)c1` the same measures were 1.42%, 2.46% and 0.9%.
For `CC(C)N(Cc1cnc(N)c(C#N)n1)c1ccc(Cl)c(Cl)c1` the same measures were 3.62%, 2.68% and 2.67%.
`O=C(Nc1ccc2ccccc2c1)c1ccc(CN2CCC(Cc3ccccc3)CC2)cc1`: the figures for the inhibition in experiment [1], in experiment [2] and in experiment [3] were -2.67%, -3.63% and 7.65%, respectively.
In the same order, the values of `COc1ccc(Nc2ncc3c(-c4cccc(NC(=O)Cc5cccc(F)c5)c4)c[nH]c3n2)cc1OC` are 5.69%, 3.23% and 4.39%.
In the same order, the values of `c1ccc(-c2nc(Nc3ccncc3)sc2-c2ccccc2)cc1` are 4.18%, 4.94% and 1.21%.
Consider `Cc1ccc(-c2nc(N3CCN(C(=O)c4ccco4)CC3)c3ccc(Cl)cc3n2)cc1`, for which the results for the inhibition in experiment [1], in experiment [2] and in experiment [3] were 1.17%, 2.21% and 2.34%, respectively.
In the same order, the values of `Nc1ncc(-c2ccccc2)cc1/C=C/c1cccnc1` are 0.64%, -2.47% and 0.23%.
As to `Oc1ccc(Cl)cc1Nc1nc(C(F)(F)F)nc2ccccc12`, the results for the inhibition in experiment [1], in experiment [2] and in experiment [3] were 1.75%, 1.98% and 2.23%, respectively.
For `CS(=O)(=O)Nc1cccc(-c2cnc3[nH]cc(-c4ccc(CCC(=O)O)cc4)c3c2)c1` the same measures were 2.69%, 1.66% and 4.76%.
For `CC(CN1CCN(C)CC1)C(=O)Nc1ccc(-c2ccc(-c3nc4cc(F)ccc4[nH]3)cc2)cc1` (stereo not drawn) the same measures were 9.06%, 3.05% and 8.04%.
In the same order, the values of `N#Cc1ccc(-c2ccc(C(=O)Nc3ccc4c(c3)CCN(C3CCC3)CC4)nc2)cc1` are 3.57%, 3.06% and 2.04%.
In the case of `O=C(/C=C/c1ccc(Cl)c(Cl)c1)NCCCCCN1CCCC(CNS(=O)(=O)c2cccc(C(F)(F)F)c2)C1` (stereo not drawn), the inhibition was -0.87% in experiment [1], -0.18% in experiment [2] and -1.57% in experiment [3].
In the same order, the values of `O=C(c1ccc(F)c2ccccc12)N1CCc2cc3nccc(N4CCN5CCC[C@H]5C4)c3cc21` are 3.66%, 1.16% and 0.27%.
For the compound `CN(C)c1ccc(-c2csc(C(=O)NCC3CCN(Cc4cccc(C(F)(F)F)c4)C3)c2)cc1` (stereo not drawn), the inhibition in experiment [1] amounted to 7.22%; in experiment [2], 6.1%; in experiment [3], 9.26%.
For `N=C(N)c1ccc2[nH]c(-c3cc4cc(C(=N)N)ccc4o3)cc2c1` the same measures were 2.26%, 2.36% and 1.58%.
For `COc1ccc(Cl)cc1N1CCN(CCCNC(=O)c2ccc(-c3nc4c(C)cccc4[nH]3)s2)CC1` the same measures were 1.19%, -0.51% and -1.08%.
In the same order, the values of `Cc1cccc2nc(-c3cccc(-c4ccc(NC(=O)c5cnn6cccnc56)cc4)c3)[nH]c12` are 11.4%, 9.77% and 7.27%.
Take `CCCCCCCCN1CCCN(C(=O)c2cccc(NC(=O)Nc3ccc4ccccc4c3)c2)CC1`: the inhibition is 0.2% in experiment [1], -0.59% in experiment [2] and -0.77% in experiment [3].
For `COc1ccc(C(=O)Cn2nc(-c3ccc(Cl)cc3)ccc2=O)c(OC)c1` the same measures were 1.41%, 1.16% and 0.37%.
For `COc1ccc2[nH]c(C(=O)Nc3cccc(-c4ccc(CN(C)C)cc4)c3)cc2c1` the same measures were 3.16%, 1.78% and -0.5%.
In the same order, the values of `COc1ccc(CCNc2nc(SCc3ccccc3Cl)nc3ccccc23)cc1OC` are 1.6%, 3.03% and 1.42%.
In the case of `O=[N+]([O-])c1ccc(CNCCCCCCNCc2ccc([N+](=O)[O-])c3ccccc23)c2ccccc12`, the figures for the inhibition in experiment [1], in experiment [2] and in experiment [3] were 2.24%, 0.87% and 7.99%, respectively.
With `COCCN1CCC(CNCC(C)(C)c2nc(-c3ccc(Cl)c(O)c3)c(-c3ccncc3)[nH]2)CC1`, the figures for the inhibition in experiment [1], in experiment [2] and in experiment [3] were 7.22%, 7.6% and 7.7%, respectively.
In the case of `O=C(N[C@@H](CC1CCCCC1)C(=O)NCCN1CCCC1)c1ccc(O)c(-c2ccc(Cl)c(Cl)c2)c1`, the figures for the inhibition in experiment [1], in experiment [2] and in experiment [3] were 0.12%, 0.41% and 0.58%, respectively.
In the same order, the values of `O=C1c2ccccc2CN1CCCN1CCC(Oc2ccc(F)cc2)CC1` are -2.87%, -2.18% and -3.86%.
Consider `CN(N=Cc1ccccc1)C(=N)NCCCC#Cc1cccc(CN2CCCC2)c1`, for which the inhibition in experiment [1] is 11.4%; in experiment [2], 6.82%; in experiment [3], 1.72%.
For `COc1ccc(Nc2nc(N/N=C/c3ccc(-c4ccc([N+](=O)[O-])cc4)o3)nc(Nc3ccccc3)n2)cc1` the same measures were 14.4%, 10.6% and 9.94%.
For `Cc1ccnc(NC(c2cccc(Cl)c2Cl)c2ccc3cccnc3c2O)c1` (stereo not drawn) the same measures were 2.69%, 5.15% and -0.63%.
For `Cc1nc(C)c(-c2ccc(Oc3ccc(Cl)c(Cl)c3)cc2)c(O)c1Cl` the same measures were 1.91%, 1.63% and 2.1%.
For the compound `O=C(NC1CCN(CCC[C@]2(c3ccc(Cl)c(Cl)c3)CCCN(C(=O)c3ccccc3)C2)CC1)c1ccc(F)cc1`, the inhibition was 3.29% in experiment [1], 2.13% in experiment [2] and 2.74% in experiment [3].
